Compounds without any hit were thinned out: in the full panel of roughly 83,000, 20% have a hit.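 Single-dose data. Exposure time 48 hours. Values below 10 considered active.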 Unmarked numbers belong to inactive results. Active and inactive are the calls of the source.

Test systems include HCT-15 colon; HT29 colon; SNB-75 CNS; SNB-19 CNS; U251 CNS; PC-3 prostate; SK-MEL-5 melanoma; UACC-62 melanoma; LOX IMVI melanoma; SK-MEL-28 melanoma; SK-MEL-2 melanoma; EKVX NSCLC; SN12C renal; UO-31 renal; TK-10 renal; ACHN renal; CAKI-1 renal; CCRF-CEM leukemia; MOLT-4 leukemia.
Assay in all cases: NCI-60 one-dose screen, 48 h (100 = growth as untreated, 0 = no growth, -100 = all killed)
What all share (conditions): 10 µM unless noted

For the molecule `Cn1ccnc1C(=O)/C=C/c1ccc(CC(=O)Nc2ccc(F)cc2)cc1`, the growth is 14.1% with HCT-15 colon; -26% (active) in the test on HT29 colon; -7.25% (active) with SNB-75 CNS; 19% with SNB-19 CNS; 9.49% (active) in the test on U251 CNS; 36.1% with PC-3 prostate. For the same molecule, the growth was 34% in the test on SK-MEL-5 melanoma; 54.3% with UACC-62 melanoma; 15.2% with LOX IMVI melanoma; 85.9% with SK-MEL-28 melanoma; 102% in the test on SK-MEL-2 melanoma; 57.9% in the test on EKVX NSCLC. The growth with SN12C renal is 23.9%; in the test on UO-31 renal, 37.2%; in the test on TK-10 renal, 71.9%; in the test with ACHN renal, 69.3%; in the test on CAKI-1 renal it was 38.1%; in the test on CCRF-CEM leukemia, 6.85% (active). Besides, the growth with MOLT-4 leukemia is 20.6%.
For the molecule `COc1ccc(/C=C(\C#N)n2nc3cccc(F)c3n2)cc1`, the growth in the test with HCT-15 colon is 96.9%; with HT29 colon, 112%; in the test on SNB-75 CNS, 81.5%; in the test on SNB-19 CNS it was 94.6%; with U251 CNS, 102%; in the test with PC-3 prostate, 111%. For the same molecule, the growth in the test on SK-MEL-5 melanoma was 95.8%; in the test with UACC-62 melanoma, 91%; in the test with LOX IMVI melanoma, 101%; in the test on SK-MEL-28 melanoma it was 103%; with SK-MEL-2 melanoma, 100%; in the test with EKVX NSCLC, 104%. The growth in the test on SN12C renal is 104%; in the test with UO-31 renal it was 89.6%; with TK-10 renal, 100%; in the test on ACHN renal, 99.7%; with CAKI-1 renal, 81.2%; in the test with CCRF-CEM leukemia, 98%. In the test with MOLT-4 leukemia, the growth was 100%.
As to `COc1cc(OC)cc(C(=O)C[n+]2cccc3cc[nH]c32)c1`, the growth is 108% in the test on HCT-15 colon; 97.1% in the test with HT29 colon; 86.9% in the test with SNB-75 CNS; 93.1% in the test on SNB-19 CNS; 102% in the test on U251 CNS; 96.5% with PC-3 prostate. The growth in the test on SK-MEL-5 melanoma was 97.3%; in the test with UACC-62 melanoma, 89.8%; with LOX IMVI melanoma it was 93.8%; in the test with SK-MEL-28 melanoma, 100%; with SK-MEL-2 melanoma it was 103%; in the test on EKVX NSCLC it was 98%. In addition, the growth in the test on SN12C renal is 87.3%; with UO-31 renal it was 71.2%; with TK-10 renal, 118%; with ACHN renal it was 101%; with CAKI-1 renal it was 89%; in the test with CCRF-CEM leukemia it was 99.2%. Also, the growth in the test with MOLT-4 leukemia was 105%.
Consider `CCNC(=O)Oc1ccc(/C(=C(\C)c2ccccc2)c2ccc(OCCCN(C)C)cc2)cc1`, for which the growth was 52.1% with HCT-15 colon; 9.13% (active) in the test on HT29 colon; 90.9% with SNB-75 CNS; 88.3% in the test on SNB-19 CNS; 66.3% in the test with U251 CNS; 73.3% in the test on PC-3 prostate. The growth with SK-MEL-5 melanoma is 80.9%; with UACC-62 melanoma, 76.1%; in the test with LOX IMVI melanoma it was 67.1%; in the test on SK-MEL-28 melanoma, 58%; in the test on SK-MEL-2 melanoma it was 97.2%; in the test on EKVX NSCLC, 84%. In addition, the growth was 81.1% in the test with SN12C renal; 55.4% in the test with UO-31 renal; 84.5% in the test on TK-10 renal; 98.1% in the test on ACHN renal; 84.3% in the test with CAKI-1 renal; 82.7% in the test on CCRF-CEM leukemia. Moreover, the growth with MOLT-4 leukemia was 65.8%.
As for `Nc1n[nH]c2cccc(C#Cc3cccc(C(=O)Nc4cccc(C(F)(F)F)c4)c3)c12`, the growth was 64.8% with HCT-15 colon; 38.8% with HT29 colon; 77.9% in the test on SNB-75 CNS; 104% with SNB-19 CNS; 72.8% with U251 CNS; 72.3% in the test with PC-3 prostate. For the same molecule, the growth in the test on SK-MEL-5 melanoma is 53.8%; in the test on UACC-62 melanoma, 42.7%; in the test on LOX IMVI melanoma it was 38%; in the test with SK-MEL-28 melanoma, 53.5%; with SK-MEL-2 melanoma, 33.8%; in the test with EKVX NSCLC it was 89.7%. Also, the growth with SN12C renal was 67.3%; in the test on UO-31 renal, 37.2%; in the test with TK-10 renal, 97.5%; in the test with ACHN renal, 54.7%; in the test on CAKI-1 renal, 68.4%; in the test with CCRF-CEM leukemia, 32.1%. The growth in the test on MOLT-4 leukemia is 39.2%.
In the case of `O=C(NCCNc1nccc(-c2c(-c3cccc(F)c3)nc3sccn23)n1)c1ccc(Cl)cc1`, the growth with HCT-15 colon was 40.1%; in the test on HT29 colon it was 35.2%; with SNB-75 CNS, 63.5%; in the test on SNB-19 CNS, 71.9%; in the test with U251 CNS, 66.1%; in the test on PC-3 prostate, 72.5%. The growth is 33.6% in the test with SK-MEL-5 melanoma; 14.7% with UACC-62 melanoma; 43.4% with LOX IMVI melanoma; 64.9% in the test with SK-MEL-28 melanoma; 62.5% with SK-MEL-2 melanoma; 63.2% in the test on EKVX NSCLC. The growth with SN12C renal is 52.5%; in the test with UO-31 renal it was 28.1%; in the test on TK-10 renal, 75.4%; in the test on ACHN renal, 34.2%; in the test on CAKI-1 renal, 41.5%; with CCRF-CEM leukemia, 58.2%. Also, the growth in the test with MOLT-4 leukemia was 65.7%.
With `CC(=O)N1N=C(c2ccc(-n3ccc(C(F)(F)F)n3)c(F)c2)CC1c1ccc[nH]1` (configuration not stated), the growth was 98.8% in the test with HCT-15 colon; 102% in the test with HT29 colon; 103% with SNB-75 CNS; 100% in the test with SNB-19 CNS; 99.3% with U251 CNS; 96.7% in the test with PC-3 prostate. For the same molecule, the growth in the test on SK-MEL-5 melanoma was 97.7%; in the test on UACC-62 melanoma, 90.7%; with LOX IMVI melanoma it was 98.1%; in the test on SK-MEL-28 melanoma it was 105%; in the test with SK-MEL-2 melanoma it was 94%; in the test on EKVX NSCLC, 102%. Besides, the growth is 102% with SN12C renal; 92.7% in the test with UO-31 renal; 108% with TK-10 renal; 109% with ACHN renal; 95.4% in the test on CAKI-1 renal; 93.7% in the test with CCRF-CEM leukemia. The growth in the test on MOLT-4 leukemia was 85.6%.
`NS(=O)(=O)c1ccc(Cn2c(SCC(=O)N/N=C/c3ccccc3O)nc3ccccc3c2=O)cc1`: the growth with HCT-15 colon was 75%; with HT29 colon it was 86.3%; in the test with SNB-75 CNS, 84.3%; in the test with SNB-19 CNS, 55.6%; with U251 CNS, 43.1%; in the test with PC-3 prostate, 67.9%. In addition, the growth in the test on SK-MEL-5 melanoma was 58.1%; in the test on UACC-62 melanoma, 38.1%; in the test on LOX IMVI melanoma it was 16.1%; with SK-MEL-28 melanoma, 57.7%; in the test on SK-MEL-2 melanoma it was 36.6%; in the test on EKVX NSCLC it was 60.1%. In addition, the growth with SN12C renal was 56.2%; in the test on UO-31 renal, 61%; in the test with TK-10 renal, 53.8%; in the test on ACHN renal, 72.3%; with CAKI-1 renal, 54.2%; with CCRF-CEM leukemia it was 23.2%. Also, the growth in the test with MOLT-4 leukemia is 20.8%.

Values taken from PubChem BioAssay (NCI).
